# Compound activity as filed in PubChem BioAssay.
# EPAC2 agonist: EPAC2 (human) agonism | EPAC2 activation, biochemical qHTS; response scale: 100% = 6.5 mM cAMP response | Potency, µM (series often up to 154 µM), for inactives: at the highest dose activation, usual class: activators | hit rate 0.079% among 360,000 | AID 720711; also: nearly all actives have a fitted effect of over 50% in size
#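 Fluorescence exchange assay: 100 nM EPAC2 with 250 nM RAP1B-BODIPY-GDP and 50 uM GDP; compounds tested as a concentration-titration series (qHTS). Loss of Rap1-bound BODIPY-GDP fluorescence read at 480/540 nm; data normalized to 6.5 mM cAMP.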
# USP1 inh: blocks the human USP1/UAF1 deubiquitinase complex | O94782 | recombinant USP1/UAF1, Ub-Rhodamine cleavage fluorescence | Potency, µM (doses to about 57.1 µM), for inactives: top-dose activity change, negative = inhibition, hits mostly inhibitors | hit rate 0.23% among 390,000; also: % is scaled to controls: 0 for no effect and ±100 for the full control effect; nearly all actives have a fitted effect of over 60% in size
#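 Step one: compound is pinned into 1nM USP1/UAF1 in HEPES pH 7.8 buffer with TCEP. Step two: 15 min room-temperature incubation. Step three: Ub-Rho (150nM final) starts cleavage, tracked by fluorescence over six one-minute reads.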
# 12-LOX inh: ALOX12 (human) lipoxygenase inhibition; Potency, µM (series often up to 108 µM), for inactives: top-dose activity change, negative = inhibition, usual class: inhibitors; hit rate 1.1% among 580,000; P18054; AID 1671190; purified 12hLO, xylenol orange hydroperoxide absorbance; also: % is scaled to controls: 0 for no effect and ±100 for the full control effect
# Target sequence (P18054 whole entry, looked up): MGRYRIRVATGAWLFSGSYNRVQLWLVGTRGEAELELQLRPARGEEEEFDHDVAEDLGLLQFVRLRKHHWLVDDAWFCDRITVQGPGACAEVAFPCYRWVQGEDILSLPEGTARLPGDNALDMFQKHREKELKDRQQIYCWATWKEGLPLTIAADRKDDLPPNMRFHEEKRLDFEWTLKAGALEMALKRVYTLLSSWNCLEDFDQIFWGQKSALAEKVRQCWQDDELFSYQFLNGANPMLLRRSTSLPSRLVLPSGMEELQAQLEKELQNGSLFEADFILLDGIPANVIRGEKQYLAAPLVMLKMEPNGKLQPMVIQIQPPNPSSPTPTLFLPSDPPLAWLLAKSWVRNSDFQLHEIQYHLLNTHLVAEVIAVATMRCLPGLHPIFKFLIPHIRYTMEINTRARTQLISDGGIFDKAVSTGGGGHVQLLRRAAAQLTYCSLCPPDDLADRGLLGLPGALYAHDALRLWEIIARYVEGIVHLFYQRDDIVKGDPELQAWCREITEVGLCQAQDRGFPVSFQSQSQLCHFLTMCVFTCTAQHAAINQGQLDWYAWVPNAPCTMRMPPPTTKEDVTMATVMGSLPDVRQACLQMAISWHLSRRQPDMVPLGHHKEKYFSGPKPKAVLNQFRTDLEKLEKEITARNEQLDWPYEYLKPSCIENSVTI
#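 Purified human 12hLO at 150 nM in 25 mM Hepes, 0.01% Triton X-100, pH 7.0, preincubated 15 min at room temperature with compound. Reaction started with 40 uM arachidonic acid, 30 min at room temperature. Hydroperoxide measured by Fe-xylenol orange, 573/405 nm absorbance ratio.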
# EPAC1 ag: EPAC1 (human) agonism | O95398 | Potency, µM (series often up to 154 µM), without a hit: at the top dose activation, usual class: activators | hit rate 0.073% among 360,000 | AID 720707 | EPAC1 agonist qHTS, biochemical assay; response scale: 100% = response to 6.5 mM cAMP; also: nearly all actives have a fitted effect of over 60% in size
#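 EPAC1 100 nM, Rap1B–BODIPY-GDP 250 nM, unlabeled GDP 50 uM; compound titration; 5 min RT; kinetic read ex480/em540 at 5-min intervals ×30 min; data normalized to 6.5 mM cAMP agonist control.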
# EPAC1 antag: antagonists of human EPAC1. O95398. AID 720709. hit rate 0.14% among 360,000. EPAC1 GEF assay, Rap1b-BODIPY-GDP exchange fluorescence. Potency, µM (highest dose often 115 µM), for inactives: at the top dose activity change, negative = inhibition, usual class: inhibitors;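 also: plate controls were vehicle for no effect and positive control for full effect; nearly all actives have a fitted effect of over 50% in size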
# EPAC2 antagonist: EPAC2 (human) antagonism. EPAC2 GEF exchange of Rap1B-BODIPY-GDP, fluorescence. Potency, µM (doses to about 114 µM), for inactives: at the top dose activity, negative = inhibition, most hits filed as inhibitors. hit rate 0.18% among 360,000; also: % is scaled to controls: 0 for no effect and ±100 for the full control effect; nearly all actives have a fitted effect of over 45% in size
# * marks the source's active call; other numbers are inactive results; u = inconclusive; x = no result given; + = active, no number; ! = not active in a repeat; [ ] = dose if it differs, or a comment. Only some compounds are listed: those with a hit (about 1.3% of all), similar ones and a draw of the others. Calls follow the shape of the dose curve; as a rule, active = well fitted curve in the direction sought with a large enough effect; inconclusive = small, poorly fitted or top-dose-only effect, or another doubt; inactive = no such curve, though single readings can be large; an effect the other way counts as inactive or inconclusive. Potency is read from the fitted curve at half-maximal effect.
SMILES,EPAC2 agonist,USP1 inh,12-LOX inh,EPAC1 ag,EPAC1 antag,EPAC2 antagonist
COc1ccc(-n2nnnc2SCC(=O)c2ccc(O)c(O)c2)cc1,10%,-10%,4.5µM*,1%,45µM*,-2%
CC1(C)Cc2c(sc(NC(=O)c3ccco3)c2C(=O)O)CO1,13%,-10%,13%,10%,-3%,-5%
Cc1ccc(OCC(=O)Nc2ccc(N(C)C)cc2)cc1,-3%,-18%,u,0%,u,-2%
NNCCc1ccccc1,4%,-18%,5.4µM*!,-9%,-9%,8%
COc1ccc(-c2cn3c(n2)CO[C@@H](CNCc2ccc(Cl)cc2)C3)cc1,x,x,8.9µM*,x,x,x
CCn1c(N2CCN(CCCc3ccccc3)CC2)nc2c1c(=O)[nH]c(=O)n2C,x,x,3%,x,x,x
CN(Cc1ccccc1)S(=O)(=O)c1ccc(NC(=S)NC(=O)C(C)(C)C)cc1,23%,-17%,35µM*,14%,-20%,11%
COc1cc(CN(C)C)cc(C=O)c1O,7%,-2%,x,9%,-30%,-4%
O=C(Nc1cccc(N=Cc2cc(Br)cc(Br)c2O)c1)c1ccco1,21%,28µM*,u,-5%,1%,u
COc1ccc(/C=C/C(=O)c2ccc(C(=O)O)s2)cc1OC,x,x,5.6µM*,x,x,x
N#C/C(=C\c1ccccc1OCc1ccc2ccccc2c1)c1nc2ccccc2[nH]1,x,x,-14%,x,x,x
CCOC(=O)c1c(C)[nH]c(C(=O)C(C)Sc2ccc(Cl)cc2)c1C (centres undefined),18%,-16%,12%,7%,-9%,-8%
N#CC(C#N)=C1NC(N)=C(C#N)C(c2ccccc2)=C1C#N,x,x,6.3µM*,x,x,x
CC1=Nc2ccccc2/C1=C\c1nc(-c2ccccc2)oc1O,u,u,-11%,21%,9%,11%
Cc1ccc(NC(=O)c2cc(C)no2)cc1,5%,-4%,3%,-13%,9%,1%
COc1ccc(N=Nc2nc3cc(Br)c(Br)cc3n2C)c(OC)c1,-10%,-14%,-30%,112µM*,172%,4%
O=C(NCC(c1cccs1)N1CCOCC1)c1cc2ccccc2oc1=O (centres undefined),9%,-11%,18µM*!,10%,2%,-9%
Cc1cnc(NC(=O)c2csc(NC3CCCC3)n2)s1,x,x,-21%,x,x,x
CCSC1=NC(C)(C)C=C(/C=C/c2ccc(Cl)cc2Cl)N1,5%,-27%,40µM*,7%,0%,7%
O=C(Nc1ccccc1)c1c2c(nc3ccccc13)CCC2,x,x,35µM*,x,x,x
CCCCNc1oc(/C=C/c2cccs2)nc1C#N,x,x,24%,x,x,x
FC(F)(F)c1cc(C2CC2)[nH]n1,x,x,-23%,x,x,x
CC(=O)Nc1cc(-c2ccc(CO)cc2)cn2c(-c3ccc(F)cc3)cnc12,10%,x,45µM*,10%,u,15%
CCCc1noc(-c2ccn3c(CNC(=O)Cc4cccc(OC)c4)nnc3c2)n1,x,x,45µM*,x,x,x
COc1ccc(/C=C/C(=O)Nc2cnc3ccccc3c2)cc1OC,x,x,15%,x,x,x
SMILES,EPAC2 agonist,USP1 inh,12-LOX inh,EPAC1 ag,EPAC1 antag,EPAC2 antagonist
C/C(=N/Nc1ccc(F)cc1F)c1ccccc1Br,x,x,50µM*,x,x,x
COc1ccc(/C=C2/SC(=O)N(CCC(=O)Nc3ccc(S(=O)(=O)Nc4nccs4)cc3)C2=O)cc1,14%,-12%,-7%,-10%,50µM*,-1%
O=C(Sc1nnc(-c2ccccc2)o1)N1c2ccccc2Sc2ccccc21,16%,-25%,10µM*,5%,-8%,-10%
Cc1cccc(Nc2nc(-c3cc4ccccc4oc3=O)cs2)c1,x,x,40µM*,x,x,x
O=C(CN1CCN(C(=O)CCc2ncc(-c3ccccc3Cl)o2)CC1)Nc1ccc(F)cc1,x,x,2%,x,x,x
CC(NC(=O)NOCc1ccccc1)c1ccc(NC(=O)C2CC2)cc1 (centres undefined),x,x,-12%,x,x,x
CN(C)c1ccc(-c2sc(Nc3ccccc3)n[n+]2-c2ccc(F)cc2)cc1,16%,-26%,45µM*,-12%,-9%,6%
CCN(CC)S(=O)(=O)c1ccc(-c2nc(C#N)c(NCCN3CCOCC3)o2)cc1,x,x,0%,x,x,x
COc1cc(/C=C2\SC(=Nc3ccccc3)N(CCc3c[nH]c4ccccc34)C2=O)ccc1OC(C)C(=O)O (centres undefined),-10%,1%,u,100µM*,u,u
COCCNC(=O)/C(C#N)=C\c1cccc(C(F)(F)F)c1,x,x,64%,x,x,x
Cc1ccc(-c2onc3ccc(-c4cc(C(=O)O)c5cc(Br)ccc5n4)cc23)cc1,x,x,7.9µM*,x,x,x
Nc1ccc(-c2cc(C(=O)O)c3ccccc3n2)cc1,x,x,18µM*,x,x,x
CCc1ccc(Nc2ccc3cc(S(=O)(=O)N4CCCC4)ccc3n2)cc1,x,x,14µM*,x,x,x
CC(=O)NC1(C)CCCN(Cc2cccc(-c3ccc4c(ccn4C)c3)c2)C1 (centres undefined),x,x,35µM*,x,x,x
Nn1c(SCc2cccc(S(=O)(=O)N3CCOCC3)c2)nnc1-c1cccc(Cl)c1,x,x,15%,x,x,x
C=C(C)CN(C)C(=O)c1cc(CN2CCC(Cc3ccccc3)CC2)on1,x,x,22%,x,x,x
Cc1cccc(N2CCN(c3ccc4cc(S(=O)(=O)N5CCC(C)CC5)ccc4n3)CC2)c1C,x,-19%,50µM*,x,x,x
N#Cc1nc(-c2ccco2)oc1N1CCC(C(=O)Nc2ccccc2N2CCCC2=O)CC1,x,x,-28%,x,x,x
O=C(NCCCN1CCCCCC1)C1CCC1,x,x,-3%,x,x,x
COc1ccc(NC(=O)N2Cc3[nH]cnc3C[C@H]2c2nc(-c3ccc(C)cc3)no2)cc1,x,x,63%[176 µM],x,x,x
O=C(NCCN1CCC(n2c(=O)[nH]c3ccccc32)CC1)c1ccc(F)cc1Cl,7%,x,1.1µM*,2%,10%,3%
CCOc1cc(COC(=O)c2cccc(S(=O)(=O)N3CCCC3)c2)ccc1OC(F)F,x,x,-9%,x,x,x
CC(=O)Nc1ccc(/C(N=Nc2ccccc2)=N/N=C(N)N)cc1,-2%,-14%,40µM*,1%,7%,6%
CCOC(=O)c1sc(Nc2ccccc2Cl)nc1C,10%,-21%,28µM*,-5%,0%,-25%
CC(Oc1ccc(Cl)cc1Cl)C(=O)Nc1ccncc1 (centres undefined),1%,-14%,0%,-3%,5%,1%
